Bioassay records: PubChem BioAssay, National Center for Advancing Translational Sciences (NCATS)
Shown are actives, neighbours in structure and some others; about 2.2% of the full set was active somewhere.
Nrf2 ARE act: qHTS of Nrf2 Activators | AREc32 ARE-luciferase reporter (MCF7-derived line), luminescence, 24 h | Potency, µM (series often up to 46.1 µM), most hits filed as activators | 410,000 tested, 0.31% active; note: nearly all actives have a fitted effect of over 65% in size
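Steps: seed AREc32_Fluc cells (1000/well, 5% FBS OPTI-MEM); incubate overnight at 37 deg C; add 23 nL compound; incubate 24 hr; add Steady-Glo; hold 30 min RT; read luminescence.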
A549 tox-1: Nrf2 qHTS screen for inhibitors: counterscreen for cytotoxicity. A549 ARE-Fluc cells, CellTiter-Fluor viability, 18-24 h. Potency, µM (titrated, usually from 46 µM), usual class: inhibitors. 390,000 tested, 0.16% active. AID 504648, 2011
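Cytotoxicity counterscreen: CellTiter-Fluor fluorescence was measured in A549 ARE_Fluc cells after 18-24 h of compound exposure in a concentration series. The subsequent BugLite luminescent read reports ARE-luciferase activity.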
Nrf2 block: Nrf2 qHTS screen for inhibitors; A549 ARE-Fluc reporter, luciferase luminescence, 18-24 h; Potency, µM (top dose mostly 46 µM), hits mostly inhibitors; 360,000 tested, 2.1% active; AID 504444, 2011; note: nearly all actives have a fitted effect of over 60% in size
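In this cell-based qHTS, ARE-driven firefly luciferase in A549 cells reports Nrf2 activity; the luminescent signal after BugLite lysis is the measured value, with a prior CellTiter-Fluor read for cell health.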
Pin1 inhibitor: qHTS Assay to Find Inhibitors of Pin1; Pin1 FP peptide displacement, HiFluor488, 10 min; Potency, µM (titrated, usually from 115 µM), most hits filed as inhibitors; 390,000 tested, 0.009% active; active = well fitted inhibition curve with a large enough effect in the polarisation, with a control signal flat, not every such curve was filed as active; inconclusive = small, poorly fitted or top-dose-only effect, or effect the other way, or a change in a side signal; inactive = no such curve, though single readings can be large or run the other way; the % refers to the polarisation
Target sequence (Q13526 whole entry, looked up): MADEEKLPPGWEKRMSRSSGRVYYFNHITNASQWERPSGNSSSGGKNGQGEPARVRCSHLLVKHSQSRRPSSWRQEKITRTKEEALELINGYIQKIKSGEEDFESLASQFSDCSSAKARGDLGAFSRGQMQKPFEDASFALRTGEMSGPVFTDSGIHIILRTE
FLuc enzyme inh: Nrf2 qHTS screen for inhibitors: Purified Fluc Biochemical Counterscreen for Hit Validation; purified firefly luciferase, luminescence inhibition; shares compounds with Nrf2 block; 1,400 tested, 4% active; Potency, µM (top dose mostly 57.5 µM), usual class: inhibitors; note: nearly all actives have a fitted effect of over 65% in size
A549 tox-2: Nrf2 qHTS screen for inhibitors: A549 ARE-Fluc Cytotoxicity Counterscreen for Hit Validation; shares compounds with Nrf2 block; A549 ARE-Fluc cells, cytotoxicity counterscreen; Potency, µM (series often up to 46.1 µM), most hits filed as inhibitors; 1,400 tested, 2% active; AID 720523, 2013;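 note: cells exposed to compounds for 18 to 24 hours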
ARE-Fluc inh: Nrf2 qHTS screen for inhibitors: Nrf2 A549 ARE-Fluc Confirmation Assay for Hit Validation; shares compounds with Nrf2 block; A549 ARE-firefly luciferase reporter, luminescence; Potency, µM (top dose mostly 46.1 µM), most hits filed as inhibitors; 1,400 tested, 74% active; AID 720524, 2013; note: nearly all actives have a fitted effect of over 65% in size
Each line names hits and unclear results; the compound was inactive in the other large screens (follow-up assays come after a bar, where shown). Unless noted, calls come from the whole dose curve; as a rule, active = well fitted curve in the direction sought with a large enough effect; inconclusive = small, poorly fitted or top-dose-only effect, or another doubt; inactive = no such curve, though single readings can be large; an effect the other way counts as inactive or inconclusive.

Cc1ccc(/C(C#N)=C\c2ccc(N3CCOCC3)o2)cc1	Nrf2 ARE act inconclusive, Nrf2 block inconclusive, Pin1 inhibitor inconclusive
Cc1nn(S(=O)(=O)c2ccc(C(C)(C)C)cc2)c(C)c1S(=O)(=O)N1CCCCCC1	none (no result: Nrf2 block)
COCCCNC(=O)c1ccc(Cn2c(=O)c3ccccc3n(Cc3c(C)cc(C)cc3C)c2=O)cc1	none
Cc1cc2oc(=O)cc(CSc3nnc(-c4cccs4)o3)c2cc1C(C)C	A549 tox-1 inconclusive, Nrf2 block 8.2µM | FLuc enzyme inh inactive | A549 tox-2 inactive | ARE-Fluc inh inconclusive
Cc1cc(C(=O)O)ccc1-n1c(C)cc(/C=C(/C#N)C(=O)Nc2ccccc2)c1C	Nrf2 block 5.8µM | FLuc enzyme inh inactive | A549 tox-2 inactive | ARE-Fluc inh inconclusive
COc1ccc2oc(=O)cc(CN3CCN(C(=O)c4ccccc4Br)CC3)c2c1	none
COc1ccc2oc(=O)cc(CN3CCN(C(=O)c4ccccc4)CC3)c2c1	none
CN(CCOc1ccc(Cl)cc1)C(=O)c1cccc(S(=O)(=O)N2CCN(Cc3ccccc3)CC2)c1	Nrf2 block 8.2µM, Pin1 inhibitor inconclusive | FLuc enzyme inh inactive | A549 tox-2 inactive | ARE-Fluc inh 9.2µM
COc1cc2c(NC3CCN(C(C)C)CC3)nc(N3CCCN(C)CC3)nc2cc1OCCCN1CCCC1	none (no result: Nrf2 ARE act, A549 tox-1, Nrf2 block, Pin1 inhibitor) | FLuc enzyme inh inactive | A549 tox-2 inconclusive | ARE-Fluc inh 1.5µM
CCCc1ccc(OCc2ccc(C(=O)Nc3ccccc3C(=O)OC)o2)cc1	Nrf2 block inconclusive
CC(=O)N1CCCc2cc(S(=O)(=O)N3CCCC(C(=O)NCc4ccccc4)C3)ccc21 (stereo not drawn)	Nrf2 block inconclusive
O=C(Nc1ccc2nc(SCCOc3ccccc3Cl)sc2c1)c1cccs1	Nrf2 block 9.2µM | FLuc enzyme inh inactive | A549 tox-2 inactive | ARE-Fluc inh 8.2µM
Cc1ccc2c(=O)c(C(=O)c3cccc(Cl)c3)cn(CC(=O)Nc3ccccc3C(F)(F)F)c2n1	Nrf2 block inconclusive
CC(=O)c1cccc(NS(=O)(=O)c2ccc(NC(=O)N3CCCCC3)cc2)c1	Nrf2 block 8.2µM | FLuc enzyme inh inactive | A549 tox-2 inactive | ARE-Fluc inh 15µM
CC(=O)Nc1ccc(-c2csc(NC(=O)Cc3ccccc3F)n2)cc1	Nrf2 block inconclusive
COc1cc2ccnc(Cc3cccc(OC)c3OC)c2cc1OC	Nrf2 block 3.7µM | FLuc enzyme inh inactive | A549 tox-2 inactive | ARE-Fluc inh 16µM
O=C(Nc1cc(-c2ccc(Cl)cc2)no1)c1ccc(F)cc1	none
COc1ccc(CC(=O)Nc2cccc(S(=O)(=O)N3CCCC3)c2)cc1OC	Nrf2 block 4.6µM | FLuc enzyme inh inactive | A549 tox-2 inactive | ARE-Fluc inh 7.3µM
CCCCCCCCNc1ncnc2ccccc12	A549 tox-1 inconclusive, Nrf2 block 5.8µM, Pin1 inhibitor inconclusive | FLuc enzyme inh inactive | A549 tox-2 inactive | ARE-Fluc inh 7.3µM
CN(CC(=O)Nc1ccc(OC(F)(F)F)cc1)C(=O)c1ccc(N2CCCC2=O)cc1	Nrf2 block 2.9µM | FLuc enzyme inh inactive | A549 tox-2 inactive | ARE-Fluc inh 5.2µM
N#Cc1nc(Nc2ccc(-c3ccccc3)cc2)nc(NC2CCCC2)n1	Nrf2 block inconclusive (no result: Nrf2 ARE act)
COC(=O)c1[nH]c2ccc(C)cc2c1NC(=O)CN1CCN(c2ccc(F)cc2)CC1	A549 tox-1 inconclusive, Nrf2 block 8.9µM | FLuc enzyme inh inactive | A549 tox-2 inactive | ARE-Fluc inh 8.2µM
COc1ccc(CN(C)Cc2nc(Cc3cccc(F)c3)no2)c2cccnc12	A549 tox-1 inconclusive, Nrf2 block 3.3µM | FLuc enzyme inh inactive | A549 tox-2 inactive | ARE-Fluc inh inconclusive
Cc1ccc(NC(=O)CSc2nc3c(sc4ccccc43)c(=O)n2CCCC(=O)NC2CCCC2)cc1C	none
Clc1ccc(N2CCN(Cc3nnc(-c4ccc5c(c4)OCO5)o3)CC2)cc1	none
Cc1cc(F)ccc1S(=O)(=O)Nc1ccccc1C(=O)Nc1ccccc1-c1nc2ccccc2[nH]1	A549 tox-1 23µM, Nrf2 block 4.1µM | FLuc enzyme inh inactive | A549 tox-2 inconclusive | ARE-Fluc inh 16µM
O=C(Nc1ccc(F)cc1)c1ccc(Cn2nc(N3CCN(c4ccccc4)CC3)ccc2=O)o1	A549 tox-1 inconclusive, Nrf2 block 8.2µM | FLuc enzyme inh inactive | A549 tox-2 inactive | ARE-Fluc inh 2.6µM
COc1cc(/C=C(/C#N)c2ccc(C)cc2)ccc1Oc1ccc([N+](=O)[O-])cn1	Nrf2 block 2.9µM | FLuc enzyme inh inactive | A549 tox-2 inactive | ARE-Fluc inh inconclusive
COc1ccc(C2c3c(n(CCc4ccccc4)cnc3=N)Oc3ccc4ccccc4c32)cc1OC (stereo not drawn)	none (no result: Nrf2 ARE act)
COc1ccc(-c2cccc(C3C4C=CCCC4(C)C(=O)N3Cc3ccccc3)c2)cc1 (stereo not drawn)	none (no result: Nrf2 ARE act)
O=C(Nc1ccc(C(=O)NC2CCCCC2)cc1)c1cccnc1	Nrf2 block inconclusive | FLuc enzyme inh inactive | A549 tox-2 inactive | ARE-Fluc inh inconclusive
COc1cc(NC(=O)c2ccc(-c3nc(COc4ccccc4)c(C)o3)cc2)cc(OC)c1	Nrf2 block 5.2µM | FLuc enzyme inh inactive | A549 tox-2 inactive | ARE-Fluc inh 8.2µM
Cc1cc2c(s1)c1cnn(Cc3cc(F)cc(F)c3F)c(=O)c1n2C	none (no result: Nrf2 ARE act)
O=C(N/N=C/C(Cl)=C/c1ccccc1)c1ccccn1	Nrf2 block inconclusive
Cc1ccc(S(=O)(=O)N2C[C@@H]3CCCC[C@@H]3[C@@H](C)[C@H]2c2cn(Cc3ccccc3)c3ccccc23)cc1	Nrf2 block 1.8µM | FLuc enzyme inh inactive | A549 tox-2 inactive | ARE-Fluc inh 2.9µM
